m5-HT2A agonist – agonists of mouse serotonin 5-HT2A receptor (HTR2A). CHO-K1 mHTR2A beta-arrestin complementation, luminescence; percent of 30 µM serotonin response. AID 624169. activation, % at 7.6 µM. actives 0.66% (n = 360,000);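 active = activation above a run cutoff, the mean activation of all tested compounds plus 3 SD, cut at about 14% in these data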;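 note: 0% = plate median of compound wells and 100% = 30 µM serotonin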
MEX-5 binding – C. elegans MEX-5 TCR-2 RNA binding activity | MEX-5/FITC-TCR2 RNA binding, fluorescence polarization; hits give low values | activity score (negative = inhibition of binding), % at 10 µM | actives 0.38% (n = 300,000);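 active = inhibition past about -25% in most replicates, and total fluorescence under double the plate's negative control median, limit read from the data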;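 note: 0% = DMSO and -100% = 5 µM competing unlabeled TCR2 RNA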
GASC-1 inh – blocks human GASC-1 demethylase activity; GST-JMJD2C(1-420) H3K9me3 demethylation, DELFIA europium; Q9H3R0; inhibition, % at 2.35 µM; actives 0.069% (n = 330,000);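 active = more than half of a compound's replicate wells show inhibition beyond 50%, single wells judged on their own value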;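 note: signal counts dimethyl H3K9 product captured on neutravidin plate; 0% = median of DMSO wells and 100% = 0.3 times that DMSO median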
VLA-4 inh – inhibition in a human VLA-4 binding assay. P13612. inhibition, % (about 7 µM as worked out from the volumes in the protocol). AID 2557. VLA-4 expressing cells, ligand binding flow cytometry. actives 0.2% (n = 330,000); in the data active = inhibition above about 50%
Exocytosis inh – lytic granule exocytosis inhibition. TALL-104 LAMP-1 surface exposure, flow cytometry; cells stimulated with thapsigargin and PMA. inhibition, % at 10 µM. actives 0.66% (n = 360,000);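 active = inhibition above about 55%, limit read from the data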
V-ATPase pH – regulators of yeast V-ATPase proton transport. AID 504577. actives 0.37% (n = 350,000). S. cerevisiae, pHLuorin cytosolic pH fluorescence. response, % at 10 µM; in the data active = response mostly above about 7.3%, no sharp cut-off; inactive = mostly below about 5.4%; note: actives read high
Numbers without * were called inactive; i = inactive; x = no result given. Most compounds without a hit are left out; they make up all but 2.2% or so of the library.

SMILES	m5-HT2A agonist	MEX-5 binding	GASC-1 inh	VLA-4 inh	Exocytosis inh	V-ATPase pH
CCn1c(SCC(=O)NCc2ccco2)nnc1-c1ccncc1	x	3	10	6	x	x
COc1ccccc1-n1c(SCC(=O)N2CCCC2)nc2cccnc21	-3	0	62*	3	-1	2
CC(C)(c1ccccc1)c1ccc(OCC2CO2)cc1 (centres undefined)	4	-2	2	-7	56*	-2
O=C(c1ccc(Br)cc1)N1CCN(Cc2ccccc2)CC1	5	2	-7	3	6	-1
O=c1cc(CSc2nnc(COc3cccc4ccccc34)o2)c2ccccc2[nH]1	-1	0	4	-8	-2	-2
CCOc1ccc2c(c1)/C(=N/N1C(=O)c3ccccc3C1=O)C(=O)N2	3	-1	6	-4	8	1
O=C1CCCc2nc3c(cc21)C(O)Oc1ccccc1-3 (centres undefined)	9	2	-22	2	-2	16*
Cc1cccc(NC(=O)C2CCCN(S(=O)(=O)c3cccc4nsnc34)C2)n1 (centres undefined)	-1	0	-1	-9	-4	-3
CCCn1c(O)c2ccc(C(=O)N=NC(=O)c3cccnc3)cc2c1O	21*	-3	-4	6	-1	0
Cc1cc(/C=C(\C#N)c2nc3ccccc3[nH]2)c(C)n1C	1	-28*	-7	-30	-1	0
CC(/C=C/c1ccco1)=N\NC(=O)CNc1ccc2ccccc2c1	-2	3	4	4	100*	-3
C/C=C(\C)C(=O)OC1[C@H](OC(C)=O)C2(CO)C(CC1(C)C)C1=CCC3C4(C)CCC(O[C@@H]5O[C@H](C(=O)O)[C@@H](O[C@@H]6O[C@H](CO)[C@@H](O)[C@H](O)[C@H]6O)[C@H](O)[C@H]5O[C@H]5O[C@H](CO)[C@@H](O)[C@H](O)[C@H]5O)[C@](C)(CO)C4CCC3(C)[C@]1(C)C[C@H]2O (some centres undefined)	15*	x	x	x	71*	0
COCCNC(=O)c1c(N)sc2c1CCCC2	x	5	50*	-96	x	x
COc1ccc(Nc2c(-c3cc4ccccc4o3)nc3nc(C)cc(C)n23)cc1	-1	x	x	x	2	x
O=C(O)C1Nc2ccc(Br)cc2C2C=CCC12 (centres undefined)	6	-30*	6	-2	-2	5
CS(=O)(=O)c1ccc(S(=O)CC(=O)OCc2ccccc2)c([N+](=O)[O-])c1 (centres undefined)	-6	2	-7	x	97*	2
CCOc1cc(/C=C2\CN(CC)C/C(=C\c3ccc(O)c(OCC)c3)C2=O)ccc1O	-9	-1	4	3	57*	3
Cc1cc(S(=O)(=O)N2CCCc3ccccc32)ccc1-n1cnnn1	2	1	-3	8	-4	-1
COc1ccc(C2CC(=O)C(C=NCCCO)=C(O)C2)cc1 (centres undefined)	0	-27*	12	-26	-10	3
CCN(c1ccc(OC)cc1)S(=O)(=O)c1nnc(NC(=O)CC(C)C)s1	3	1	3	-2	19	3
N#Cc1c(-c2ccc(Cl)cc2)c2c([nH]c1=O)-c1ccccc1OC2	0	-28*	2	-2	-3	0
COc1ccccc1NC(=O)COC(=O)c1c[nH]c(=O)[nH]c1=O	-4	x	-12	-5	-2	-1
O=C(COC(=O)c1cc[n+]([O-])cc1)Nc1ccc(Cl)cc1Cl	-3	x	-17	-2	-2	1
Fc1ccc(C2=NOC(c3nnc(-c4ccccc4)o3)C2)cc1 (centres undefined)	-3	0	5	39	6	0
O=C(CCc1nnc2n(Cc3ccccc3)c(=O)c3ccccc3n12)NCCN1CCOCC1	-2	4	-2	-17	-2	1
COc1ccc(OC)c(NC(=O)CN2C(=O)NC(C)(c3ccc4c(c3)OCCO4)C2=O)c1 (centres undefined)	0	x	1	-13	1	1

Assay outcomes: PubChem BioAssay, several laboratories
